Holding throughout (experiment): NCI-60 one-dose screen, 48 h (100 = growth as untreated, 0 = no growth, -100 = all killed)
Details in all cases: 10 µM unless noted

Assay [1] deals with NCI-H23 lung.
The subject of assay [2] is NCI-H226 lung.
Assay [3] deals with NCI-H322M lung.
The subject of assay [4] is HOP-62 NSCLC.
In assay [5] the test system is NCI-H460 lung.
The test system of assay [6] is HOP-92 NSCLC.
Assay [7] concerns NCI-H522 lung.
The test system of assay [8] is A549/ATCC NSCLC.
Assay [9] has as its system 786-0 renal.
For assay [10], the system named is COLO 205 colon.
Assay [11] relates to DU-145 prostate.
The subject of assay [12] is K-562 leukemia.
The test system of assay [13] is MALME-3M melanoma.
Assay [14] deals with MDA-MB-231 breast.
For assay [15], the system named is RXF 393 renal.
The subject of assay [16] is SF-268 CNS.
Assay [17] concerns SF-295 CNS.
Assay [18] deals with SF-539 CNS.
For assay [19], the system named is UACC-257 melanoma.
The test system of assay [20] is M14 melanoma.

This is part of a sample that, as a whole, favours compounds with a hit. Of some 83,000 tested, about 20% had one in any assay.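 Treatment: one concentration, 48 hours, 96-well format. Scoring: percent growth, with anything below 10 considered active.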 A number with no mark means an inactive call. The source made the active and inactive calls.

`Cc1ccc(NS(=O)(=O)c2ccc3c(c2)C2OCCC2C(c2ccc(C(=O)C(C)C)cc2)N3)cc1C` (stereo not given): the growth is 38.7% in [1]; 45.3% in assay [2]; 82.2% in assay [3]; 70.3% in assay [4]; 31.7% in assay [5]; 74% in assay [6]. Moreover, the growth in [7] was 39.2%; in assay [8] it was 27.4%; in assay [9] it was 58.9%; in assay [10], 30.8%; in [11] it was 60.9%; in assay [12], 33.6%. Further, the growth in assay [13] is 17.1%; in assay [14] it was 76.5%; in assay [15], 65.4%; in assay [16], 57.8%; in assay [17] it was 31.9%; in assay [18], 66%. The growth in [19] was 23.9%; in assay [20], 50%.

Regarding `O=c1c2c3c(sc2n2c(-c4cn(-c5ccccc5)nc4-c4ccc(Cl)cc4)nnc2n1Cc1ccccc1)CCCC3`, the growth was 94.3% in assay [1]; 107% in assay [2]; 102% in [3]; 94.6% in assay [4]; 106% in [5]; 81.8% in assay [6]. Also, the growth was 77.5% in [7]; 105% in assay [8]; 99.6% in assay [9]; 111% in assay [10]; 103% in [11]; 89.7% in assay [12]. For the same compound, the growth in assay [13] was 97.4%; in [14], 80.3%; in [15], 94.5%; in [16], 99.7%; in [17] it was 98.5%; in [18], 90.3%. The growth in assay [19] was 118%; in [20] it was 60.3%.

In the case of `CN(Cc1cnc2nc(N)nc(N)c2n1)c1ccc(C(=O)N[C@@H](CCc2nn[nH]n2)c2nn[nH]n2)cc1`, the growth in assay [1] was 40.8%; in [2] it was 85.4%; in assay [3], 66%; in [4], 32.7%; in assay [5], 19.4%; in assay [6], 93.2%. Also, the growth is 40.9% in assay [7]; 22.9% in [8]; 26.8% in assay [9]; 49.3% in [10]; 32.8% in assay [11]; 18.1% in assay [12]. Besides, the growth is 68.9% in assay [13]; 111% in assay [14]; 71.1% in [15]; 39% in [16]; 40.8% in [17]; 46.6% in assay [18]. The growth in [19] is 55.8%; in [20] it was 29.8%.

Take `C=C(C)[C@@H]1CC[C@]2(C)[C@H](CC=C3[C@@H]4CC(C)(C)CC[C@]4(C(N)=O)CC[C@]32C)[C@@]1(C)CCC#N`: the growth is 27.9% in [1]; 49.7% in assay [2]; 72.1% in assay [3]; 56.7% in assay [4]; 12.8% in assay [5]; 32% in assay [6]. In addition, the growth is 7.77% (active) in [7]; 17.6% in assay [8]; 26.1% in [9]; -12.1% (active) in [10]; 42.1% in [11]; 15.9% in assay [12]. The growth was 10.4% in assay [13]; 38.6% in assay [14]; 2.74% (active) in [15]; 45.6% in assay [16]; 38.5% in [17]; 35.7% in assay [18]. The growth is 17.5% in [19] and 44.7% in assay [20].

Take `COc1ccc2c(c1)O/C(=C\c1cccc(OCC(=O)Nc3nc(C)c(C)s3)c1)C2=O`: the growth is 19.4% in assay [1]; 92.2% in assay [2]; 103% in [3]; 101% in [4]; 88.8% in assay [5]; -75.4% (active) in assay [6]. Further, the growth in assay [7] was -73.8% (active); in assay [8] it was 12.4%; in [9], 17.7%; in [10], 91.6%; in assay [11], -96.2% (active); in assay [12], -41.3% (active). In addition, the growth was -54% (active) in assay [13]; 21.2% in assay [14]; -66.3% (active) in [15]; -55.4% (active) in [16]; -80.2% (active) in assay [17]; -78.9% (active) in assay [18]. The growth in assay [19] was 88.5%; in assay [20], -15.1% (active).

Regarding `COc1ccc2[nH]c(O)c(C(=Nc3ccc(N(C)C(=O)CN4CCN(C)CC4)cc3)c3ccccc3)c2c1`, the growth is 21.2% in assay [1]; 29% in [2]; 61.1% in assay [3]; 23.5% in assay [4]; 15.3% in [5]; 12.7% in [6]. Further, the growth was 67.2% in assay [7]; 24.2% in assay [8]; 42.4% in assay [9]; -6.6% (active) in assay [10]; 27.7% in assay [11]; 5.35% (active) in [12]. The growth was 43.5% in [13]; 28.4% in assay [14]; -25.1% (active) in assay [15]; 30.7% in assay [16]; 48.3% in assay [17]; -38.9% (active) in assay [18]. Also, the results for the growth in [19] and in [20] were 65.9% and 29.3%, respectively.

`CC(=O)O[C@]1(C(C)=O)CCC2C3C[C@H](C)C4=CC(=O)CC[C@]4(C)C3CC[C@@]21C` (stereo not given in full): the growth in assay [1] was 96.2%; in assay [2], 73.6%; in assay [3] it was 95.7%; in assay [4] it was 94.6%; in assay [5], 103%; in assay [6] it was 89.9%. Also, the growth in assay [7] was 74.8%; in [8], 73.3%; in [9], 97.4%; in assay [10] it was 104%; in assay [11], 117%; in assay [12], 96%. Further, the growth in [13] is 82.8%; in [14], 71%; in assay [15], 119%; in assay [16], 108%; in assay [17], 95.7%; in assay [18], 94.1%. Besides, the growth was 107% in [19] and 89% in assay [20].

Source of the values: PubChem BioAssay (NCI).
